Measurements as given in the supplement of paper PMC10849652.
About 7,900 targets were measured; listed, in parts, are those with a hit and a random draw of the rest. About 0.6% of all pairs of compound and target were hits. Values without a mark were called inactive.

Assays:
Test in all cases: log2 fold change, soluble protein after heating vs DMSO (PISA); higher = thermal stabilisation; K562 cells, 10 uM, 30 min; active = over 0.2 and 3.5 SD of the protein, either way, in both replicates (recomputed)
[1] = compound: CC[C@@H]1C(=O)N(C)c2cnc(Nc3ccc(C(=O)NC4CCN(C)CC4)cc3OC)nc2N1C1CCCC1
Outline: (§1)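 Values are thermal stability changes relative to control samples and are taken from duplicates. They are stated as log2 fold changes. Before quantification by TMTpro 16plex LC-MS/MS with equalised channel sums, K562 cells at 2×10^6 cells/mL were treated with 10 μM compound for 30 min, heated in aliquots for 3 min across 48°C-58°C, pooled, extracted in PBS with 0.5% NP-40 at 4°C, and centrifuged at 21,000xg for 90 min to give the soluble supernatant.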

volasertib = compound: CC[C@@H]1C(=O)N(C)c2cnc(Nc3ccc(C(=O)N[C@H]4CC[C@H](N5CCN(CC6CC6)CC5)CC4)cc3OC)nc2N1C(C)C [volasertib]
Outline: as §1

epoxomicin = compound: CC[C@H](C)[C@@H](C(=O)N[C@@H]([C@@H](C)O)C(=O)N[C@@H](CC(C)C)C(=O)[C@]1(CO1)C)NC(=O)[C@H]([C@@H](C)CC)N(C)C(=O)C [epoxomicin]
Outline: as §1

[2] = compound: CCn1c(C(=O)N(C2CC2)C2CC2)cc2c3c(ncn3C)c(Nc3cc(C)n(C)n3)nc21
Outline: as §1

[3] = compound: CN(C)CC(=O)Nc1ccc2[nH]c(=O)c3ccccc3c2c1
Outline: as §1

rosiglitazone = compound: CN(CCOC1=CC=C(C=C1)C[C@H]2C(=O)NC(=O)S2)C3=CC=CC=N3 (racemic) [rosiglitazone]
Outline: as §1

[4] = compound: CN1C2=C(C3=C1C(=O)N(N=C3)CC4=CC(=CC=C4)N)SC(=C2)S(=O)C
Outline: as §1

[5] = compound: CC[C@H](C)N1C=C(C2=C(C=C(C=C21)C3=CN=C(C=C3)N4CCNCC4)C(=O)NCC5=C(C=C(NC5=O)C)C)C
Outline: as §1

[6] = compound: CCn1cc(-c2ccnc3[nH]c(-c4cccc(CN(C)C)c4)cc23)c(-c2ccc(NC(=O)N(C)C)cc2)n1
Outline: as §1

[7] = compound: CN1CCC(CNc2ccc3ncc(-c4cccc(OC(F)(F)F)c4)n3n2)CC1
Outline: as §1

UniProt Q9BY78, sequence (Q9BY78 whole entry, looked up): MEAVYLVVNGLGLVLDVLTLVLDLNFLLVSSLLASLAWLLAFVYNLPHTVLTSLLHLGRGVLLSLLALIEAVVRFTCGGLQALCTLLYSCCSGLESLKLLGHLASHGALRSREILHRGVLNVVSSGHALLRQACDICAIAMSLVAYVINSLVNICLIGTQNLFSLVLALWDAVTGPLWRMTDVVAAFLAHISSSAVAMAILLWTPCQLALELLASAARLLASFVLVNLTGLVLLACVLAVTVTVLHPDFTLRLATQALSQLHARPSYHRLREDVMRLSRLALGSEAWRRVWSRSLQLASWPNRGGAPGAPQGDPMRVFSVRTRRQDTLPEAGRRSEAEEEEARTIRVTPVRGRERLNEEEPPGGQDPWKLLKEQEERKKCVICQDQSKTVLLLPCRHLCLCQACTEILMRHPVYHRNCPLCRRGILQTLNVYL
UniProt A1X283, sequence (A1X283 whole entry, looked up): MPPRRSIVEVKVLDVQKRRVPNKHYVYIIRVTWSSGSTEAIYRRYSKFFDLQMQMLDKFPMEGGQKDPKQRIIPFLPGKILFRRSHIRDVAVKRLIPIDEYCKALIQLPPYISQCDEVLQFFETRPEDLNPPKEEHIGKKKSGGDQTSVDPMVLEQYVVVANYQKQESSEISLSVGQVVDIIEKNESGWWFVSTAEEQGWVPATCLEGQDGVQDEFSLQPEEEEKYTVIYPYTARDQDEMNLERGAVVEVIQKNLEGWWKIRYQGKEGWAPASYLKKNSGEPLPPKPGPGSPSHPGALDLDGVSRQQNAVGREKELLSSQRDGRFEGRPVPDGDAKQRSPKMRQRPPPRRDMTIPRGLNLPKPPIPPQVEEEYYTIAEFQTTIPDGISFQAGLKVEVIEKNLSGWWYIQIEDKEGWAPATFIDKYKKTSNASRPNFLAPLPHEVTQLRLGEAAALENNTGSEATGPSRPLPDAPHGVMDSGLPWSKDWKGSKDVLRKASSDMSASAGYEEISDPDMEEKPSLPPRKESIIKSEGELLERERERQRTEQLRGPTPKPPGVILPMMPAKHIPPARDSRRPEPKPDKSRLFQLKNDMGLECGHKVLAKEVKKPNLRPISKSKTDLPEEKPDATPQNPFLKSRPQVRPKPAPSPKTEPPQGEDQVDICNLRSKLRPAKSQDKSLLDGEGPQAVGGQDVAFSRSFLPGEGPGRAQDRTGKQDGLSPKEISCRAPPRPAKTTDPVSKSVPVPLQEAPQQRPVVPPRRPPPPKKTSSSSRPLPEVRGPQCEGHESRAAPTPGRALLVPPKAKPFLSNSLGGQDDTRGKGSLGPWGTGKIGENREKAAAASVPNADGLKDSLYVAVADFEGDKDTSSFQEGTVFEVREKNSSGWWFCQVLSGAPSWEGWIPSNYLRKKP
UniProt Q86UA6, sequence (Q86UA6 whole entry, looked up): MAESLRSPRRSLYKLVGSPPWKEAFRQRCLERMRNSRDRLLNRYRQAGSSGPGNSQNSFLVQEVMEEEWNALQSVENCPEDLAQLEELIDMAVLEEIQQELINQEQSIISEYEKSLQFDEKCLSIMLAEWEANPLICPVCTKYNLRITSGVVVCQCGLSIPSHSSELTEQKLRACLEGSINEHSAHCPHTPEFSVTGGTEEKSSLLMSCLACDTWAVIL
UniProt Q02383, sequence (Q02383 whole entry, looked up): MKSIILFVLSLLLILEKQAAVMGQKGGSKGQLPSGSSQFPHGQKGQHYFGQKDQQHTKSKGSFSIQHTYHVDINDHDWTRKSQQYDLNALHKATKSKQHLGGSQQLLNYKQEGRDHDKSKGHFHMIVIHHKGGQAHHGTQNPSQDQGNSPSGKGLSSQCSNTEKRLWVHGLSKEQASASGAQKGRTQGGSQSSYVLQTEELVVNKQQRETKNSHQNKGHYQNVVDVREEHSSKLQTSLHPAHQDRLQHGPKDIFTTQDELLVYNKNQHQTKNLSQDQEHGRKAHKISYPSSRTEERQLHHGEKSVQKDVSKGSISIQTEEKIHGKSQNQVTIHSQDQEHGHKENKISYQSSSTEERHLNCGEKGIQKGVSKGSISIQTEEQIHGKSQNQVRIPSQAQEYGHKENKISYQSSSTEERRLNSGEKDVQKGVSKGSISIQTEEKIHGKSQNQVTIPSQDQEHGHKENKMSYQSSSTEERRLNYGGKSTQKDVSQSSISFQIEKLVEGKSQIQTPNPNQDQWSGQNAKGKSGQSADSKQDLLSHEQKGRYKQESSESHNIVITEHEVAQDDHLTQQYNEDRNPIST
UniProt O75056, sequence (O75056 whole entry, looked up): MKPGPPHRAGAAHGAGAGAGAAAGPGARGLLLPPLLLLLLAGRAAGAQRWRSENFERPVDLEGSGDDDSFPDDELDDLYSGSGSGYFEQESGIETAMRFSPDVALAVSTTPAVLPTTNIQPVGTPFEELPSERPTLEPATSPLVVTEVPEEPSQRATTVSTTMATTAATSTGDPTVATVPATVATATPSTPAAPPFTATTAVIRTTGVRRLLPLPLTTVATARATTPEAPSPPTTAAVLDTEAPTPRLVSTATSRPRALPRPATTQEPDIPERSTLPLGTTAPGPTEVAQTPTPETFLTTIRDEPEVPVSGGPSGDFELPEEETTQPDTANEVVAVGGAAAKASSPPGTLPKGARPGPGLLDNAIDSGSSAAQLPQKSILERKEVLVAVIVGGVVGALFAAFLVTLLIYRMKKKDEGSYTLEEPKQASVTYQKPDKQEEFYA
UniProt Q96NL6, sequence (Q96NL6 whole entry, looked up): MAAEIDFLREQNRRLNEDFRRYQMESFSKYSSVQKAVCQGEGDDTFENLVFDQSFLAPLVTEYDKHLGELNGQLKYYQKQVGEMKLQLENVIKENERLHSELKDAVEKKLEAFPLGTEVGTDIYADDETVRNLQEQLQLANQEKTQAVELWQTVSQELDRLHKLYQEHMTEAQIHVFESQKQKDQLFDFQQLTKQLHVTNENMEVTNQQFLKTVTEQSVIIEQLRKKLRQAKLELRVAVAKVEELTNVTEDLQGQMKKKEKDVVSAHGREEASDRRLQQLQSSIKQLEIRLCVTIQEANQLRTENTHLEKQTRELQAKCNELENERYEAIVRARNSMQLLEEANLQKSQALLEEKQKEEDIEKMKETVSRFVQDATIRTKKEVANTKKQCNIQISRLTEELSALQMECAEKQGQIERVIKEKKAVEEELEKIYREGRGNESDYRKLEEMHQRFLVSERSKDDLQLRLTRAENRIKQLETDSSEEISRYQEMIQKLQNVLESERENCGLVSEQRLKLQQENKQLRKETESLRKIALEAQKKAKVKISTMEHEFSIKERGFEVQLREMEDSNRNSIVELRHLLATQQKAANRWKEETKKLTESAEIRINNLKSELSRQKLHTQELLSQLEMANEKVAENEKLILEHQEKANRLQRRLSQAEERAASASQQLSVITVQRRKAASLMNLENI
UniProt Q9H2X9, sequence (Q9H2X9 whole entry, looked up): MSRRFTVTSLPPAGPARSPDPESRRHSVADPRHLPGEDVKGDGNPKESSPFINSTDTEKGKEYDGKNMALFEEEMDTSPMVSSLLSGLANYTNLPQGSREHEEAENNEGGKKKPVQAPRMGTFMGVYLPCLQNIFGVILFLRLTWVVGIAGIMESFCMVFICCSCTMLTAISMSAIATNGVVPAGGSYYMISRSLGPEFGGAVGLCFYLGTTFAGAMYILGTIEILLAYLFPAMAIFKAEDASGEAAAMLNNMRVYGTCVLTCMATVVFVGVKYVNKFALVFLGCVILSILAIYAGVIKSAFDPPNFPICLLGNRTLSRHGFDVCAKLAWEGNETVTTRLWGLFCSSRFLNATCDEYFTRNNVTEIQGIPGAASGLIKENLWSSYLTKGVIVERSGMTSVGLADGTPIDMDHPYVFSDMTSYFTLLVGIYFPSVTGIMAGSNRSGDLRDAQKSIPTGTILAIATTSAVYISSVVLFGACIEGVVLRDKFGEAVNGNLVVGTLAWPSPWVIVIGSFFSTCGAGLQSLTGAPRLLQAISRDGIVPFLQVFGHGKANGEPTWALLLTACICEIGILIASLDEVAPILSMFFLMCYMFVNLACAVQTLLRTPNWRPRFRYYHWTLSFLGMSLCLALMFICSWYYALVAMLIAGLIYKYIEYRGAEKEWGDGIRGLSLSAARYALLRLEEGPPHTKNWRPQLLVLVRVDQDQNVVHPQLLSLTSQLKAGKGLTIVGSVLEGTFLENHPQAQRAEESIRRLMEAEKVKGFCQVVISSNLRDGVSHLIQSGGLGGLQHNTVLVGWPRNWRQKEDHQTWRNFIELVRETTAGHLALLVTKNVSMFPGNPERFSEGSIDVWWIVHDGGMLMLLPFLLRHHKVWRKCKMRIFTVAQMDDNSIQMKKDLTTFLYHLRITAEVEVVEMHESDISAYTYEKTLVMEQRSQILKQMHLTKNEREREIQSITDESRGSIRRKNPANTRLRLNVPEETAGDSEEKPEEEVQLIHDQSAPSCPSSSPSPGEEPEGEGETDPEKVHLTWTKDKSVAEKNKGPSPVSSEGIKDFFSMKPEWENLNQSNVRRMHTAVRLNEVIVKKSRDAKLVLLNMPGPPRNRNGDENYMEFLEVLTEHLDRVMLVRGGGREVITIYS
UniProt Q96GF1, sequence (Q96GF1 whole entry, looked up): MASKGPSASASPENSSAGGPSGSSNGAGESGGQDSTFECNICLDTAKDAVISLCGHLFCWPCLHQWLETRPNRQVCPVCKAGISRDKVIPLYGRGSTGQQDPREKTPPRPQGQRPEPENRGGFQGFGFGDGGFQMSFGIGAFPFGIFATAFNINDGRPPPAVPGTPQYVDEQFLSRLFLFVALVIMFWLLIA
UniProt P60903, sequence (P60903 whole entry, looked up): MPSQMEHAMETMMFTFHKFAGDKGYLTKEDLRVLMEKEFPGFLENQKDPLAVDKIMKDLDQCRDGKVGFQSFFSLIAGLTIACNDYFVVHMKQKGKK

Target	log2 fold change [1]	log2 fold change (volasertib)	log2 fold change (epoxomicin)	log2 fold change [2]	log2 fold change [3]	log2 fold change (rosiglitazone)	log2 fold change [4]	log2 fold change [5]	log2 fold change [6]	log2 fold change [7]
SLC12A5 (UniProt Q9H2X9)	-0.007	-0.033	-0.162	0.002	-0.013	-0.022	0.316			
SCLT1 (UniProt Q96NL6)					-0.013	0.01	-0.089	-0.066	-0.116	-0.029
RNF185 (UniProt Q96GF1)	-0.041	-0.101		0.02	0.028	-0.075		-0.06	-0.003	0.09
RNF167 (UniProt Q9H6Y7)		0.003	0.039	0.103	-0.008	-0.019	0.05	-0.043	0.057	-0.097
RPS6KA3 (UniProt P51812)		-0.174	0.027	0.066	0.016	0.052	-0.043	0.065	-0.049	-0.192
SDC3 (UniProt O75056)	0.223		0.005		0.006		-0.017	0.067	-0.401	0.632
SAMD4B (UniProt Q5PRF9)		0.078	0.02	-0.124		-0.008	0.089	-0.047	0.023	-0.308
RPS3A (UniProt D6R9B6)							0.247			
RPS3 (UniProt E9PJN9)	0.098						0.088		-0.125	0.089
SH3PXD2B (UniProt A1X283)	-2.01 (active)		0.048	0.014	-0.019	-0.008		-0.068	0.097	-1.2 (active)
SEMG2 (UniProt Q02383)	0.043		0.06			0.049		0.15	0.035	0.058
RPAIN isoform 8 (UniProt Q86UA6)		-0.718 (active)	-0.118		-0.076	-0.021	-0.044			
S100A10 (UniProt P60903)	0.284	-0.048				-0.094		0.145	-0.056	-0.026
RNF26 (UniProt Q9BY78)					0.017	-0.131			0.077	-1.04 (active)
